In the supplement of paper PMC13380429 one finds morphology score data, which are given here for 40 compounds.

Counter-ions that a name gives are not always drawn.

This experiment deals with Vero E6 infected with SARS-CoV-2. Briefly: morphology score (similarity to uninfected cells); higher = more like uninfected cells. As to conditions: 24 h.
Consider `CC[C@@H](C)CNCC(=O)N1CCc2sccc2[C@@H]1COc1cccc(C)c1` (10 µM), for which the morphology score was found to be 0.447.
For `OCc1ccccc1O[C@@H]1O[C@H](CO)[C@@H](O)[C@H](O)[C@H]1O` [salicin] (10 µM), the morphology score turned out to be 0.153.
Consider `CCN(CC)S(=O)(=O)c1ccc(C(=O)O)cc1` [etebenecid] (10 µM), for which the morphology score was 0.125.
Turning to `CC[n+]1c(-c2ccccc2)c2cc(N)ccc2c2ccc(N)cc21` [homidium] (10 µM), the morphology score worked out at 0.276.
For the compound `C=C1/C(=C\C=C2/CCC[C@]3(C)[C@@H]([C@H](C)CC[C@@H](O)C(C)C)CC[C@@H]23)C[C@@H](O)C[C@@H]1O` [tacalcitol] (10 µM), the morphology score was -0.24.
On to `CNCCc1cnc[nH]1` [N-alpha-methylhistamine-dihydrochloride] (10 µM), for which the morphology score is -0.0409.
On to `C[C@H](NCc1ccc(OCc2cccc(F)c2)cc1)C(N)=O` [safinamide] (10 µM), for which the morphology score is -0.052.
For `COc1ccccc1N1CCN(CCN(C(=O)C2CCCCC2)c2ccccn2)CC1` (10 µM) the value was 0.0947; for `C[C@@H]1C[C@H]2[C@@H]3CCC4=CC(=O)C=C[C@]4(C)[C@@]3(F)[C@@H](O)C[C@]2(C)[C@@]1(O)C(=O)COP(=O)(O)O` (10 µM), 0.0439; for `N#C/C(=C\c1cccn1S(=O)(=O)c1cccc([N+](=O)[O-])c1)S(=O)(=O)c1ccc(F)cc1` (10 µM), -0.181.
The same measure for `N#Cc1ncccn1` [2-cyanopyrimidine] (10 µM): 0.0613.
Regarding `CN(C)C[C@H](O)Cn1c2ccc(Br)cc2c2cc(Br)ccc21` (racemic) [wiskostatin] (0.833333 µM), the morphology score is 0.146.
The compound `CCn1c(=O)c(-c2cc[nH]n2)cc2c(C)nc(N)nc21` [voxtalisib] (0.833333 µM) came in with a morphology score of 0.00591.
`Cc1cccc(C)c1NC(=O)CN1CCCC1=O` [nefiracetam] (10 µM) yielded a morphology score of 0.0495.
For `Cc1cc(C)nc(NS(=O)(=O)c2ccc(NC(=S)NC(=O)COc3ccc(Br)cc3Cl)cc2)n1` (10 µM), the morphology score came to 0.0709.
As for `NC(=O)CCCCn1ccc(/N=C(\N)NCC(F)(F)F)n1` (10 µM), the morphology score came to 0.00958.
For `N#Cc1cc2c(OCC(O)CN3CCN(C(c4ccccc4)c4ccccc4)CC3)cccc2[nH]1` (stereo not given) (0.833333 µM), the morphology score turned out to be 0.124.
Consider `CC(C)(C)C(=O)OCOC(=O)[C@@H]1N2C(=O)[C@@H](/N=C/N3CCCCCC3)[C@H]2SC1(C)C` [pivmecillinam] (10 µM), for which the morphology score was -0.0287.
On to `CC(Cc1ccccc1)NCCC(c1ccccc1)c1ccccc1` (stereo not given) [prenylamine] (10 µM), for which the morphology score came to 0.878.
`CC(C)[C@H](O)C(=O)N[C@@H](C)C(=O)N[C@@H]1C(=O)N(C)CCc2ccccc21` [semagacestat] (10 µM) gave a morphology score of 0.0376.
As to `CC(C)(F)C[C@H](N[C@@H](c1ccc(-c2ccc(S(C)(=O)=O)cc2)cc1)C(F)(F)F)C(=O)NC1(C#N)CC1` [odanacatib] (10 µM), the morphology score was 0.161.
In turn, `C(#CCN1CCCC1)CN1CCCC1` [tremorine] (10 µM) had a morphology score of 0.107.
Compound `O=C(Nc1cc(C(F)(F)F)cc(C(F)(F)F)c1)c1cc(Cl)ccc1O` [IKK-2-inhibitor-V] (10 µM) showed a morphology score of -0.2.
With `Cc1ccccc1N1CCN(CCc2nnc3n2CCCC3)CC1` [dapiprazole] (10 µM), the morphology score amounted to 0.109.
For the compound `C1Cc2[nH]nc(-c3nn[nH]n3)c2C1` (10 µM), the morphology score was -0.0417.
Compound `CC1(C)CCC(C)(C)c2cc(Cn3cccn3)c(/C=C/c3ccc(C(=O)O)cc3)cc21` [palovarotene] (10 µM) yielded a morphology score of -0.127.
The same measure for `Cn1cc(-c2ccc3c(c2)CCN3C(=O)Cc2cccc(C(F)(F)F)c2)c2c(N)ncnc21` (0.833333 µM): 0.029; for `CCOC(=O)CSCCC1NC(C(=O)O)CS1` (stereo not given) [letosteine] (10 µM): -0.0697; for `CC(C)(Sc1ccncc1-c1ccc(C#N)c2ccccc12)C(=O)O` [verinurad] (10 µM): 0.122.
`O=c1cc(N2CCOCC2)oc2c1ccc1ccccc12` (10 µM) returned a morphology score of 0.258.
For `CN(C)CCCSC(=N)N` [dimaprit] (10 µM) the value was 0.245; for `Nc1ncnc2c1ncn2[C@@H]1O[C@H](C[C@@H](N)CC[C@H](N)C(=O)O)[C@@H](O)[C@H]1O` [sinefungin] (10 µM), 0.0839.
The same measure for `CC1(C)S[C@@H]2[C@H](NC(=O)[C@H](NC(=O)N3CCN(S(C)(=O)=O)C3=O)c3ccccc3)C(=O)N2[C@H]1C(=O)O` [mezlocillin] (10 µM): 0.0709; for `C[C@H]1CN(C[C@H](Cc2ccccc2)C(=O)NCC(=O)O)CC[C@@]1(C)c1cccc(O)c1` [alvimopan] (10 µM): 0.116; for `O=C1c2ccccc2-c2n[nH]c3cccc1c23` [pyrazolanthrone] (10 µM): 0.0961.
With `C[C@@H]1CN(c2c(F)c(N)c3c(=O)c(C(=O)O)cn(C4CC4)c3c2F)C[C@H](C)N1` [sparfloxacin] (10 µM), the morphology score was -0.0335.
For `Nc1nccc(Oc2ccc(NC(=O)c3c[nH]cc(-c4ccc(F)cc4)c3=O)cc2F)c1Cl` [metatinib] (10 µM) the value was 0.551; for `O=C(O)c1cc(N2N=C(C(F)(F)F)/C(=C/c3ccc(-c4ccccc4)o3)C2=O)ccc1Cl` (10 µM), 0.185; for `CCOC(=O)Nc1cc2c(c(N)n1)N=C(c1ccccc1)[C@H](C)N2` [mivobulin] (10 µM), -0.0939.
In turn, `Cc1cc(Nc2nc(N[C@@H](C)c3ccc(F)cc3)c(C#N)cc2F)n[nH]1` (10 µM) returned a morphology score of -0.0459.
